# In article PMC9911399, “Two distinct binding modes provide the RNA-binding protein RbFox with extraordinary sequence specificity”:
# Positions count from the first letter of the chain named. In all, about 16,000 sequences were measured (“ka relative to ugcaugu”: median about 0.096, highest 2% from about 0.35 on). What follows is part of a selection rich in the highest values, with near analogues and random picks from the rest.
# T1: RBFOX1 RRM RbFoxmut (Fox-RRM*) (Homo sapiens, UniProt Q9NWB1 109-208, R118D;E147R;N151S;E152T)
# T1 sequence: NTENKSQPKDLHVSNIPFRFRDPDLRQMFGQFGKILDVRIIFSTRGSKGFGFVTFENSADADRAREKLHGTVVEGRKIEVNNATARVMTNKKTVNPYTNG
# B1: UCCGUCA (DNA:RNA)
# RNA: GGGAGACCGGAAUUCAGAUUGUCCUCCGUCAUUAAAUCCCGUCGUAGCCACCA
# DNA 1: CAATCTGAATTCCGGTCTCCC
# DNA 2: TGGTGGCTACGACGGGATT
# B2: GUAGCCA (DNA:RNA)
# RNA: B1 RNA with U25G, C26U, C27A, U29C
# DNA 1: CAATCTGAATTCCGGTCTCCC
# DNA 2: TGGTGGCTACGACGGGATT
# B3: ACACUGG (DNA:RNA)
# RNA: B1 RNA with U25A, C27A, G28C, C30G, A31G
# DNA 1: CAATCTGAATTCCGGTCTCCC
# DNA 2: TGGTGGCTACGACGGGATT
# B4: CCCCAGA (DNA:RNA)
# RNA: B1 RNA with U25C, G28C, U29A, C30G
# DNA 1: CAATCTGAATTCCGGTCTCCC
# DNA 2: TGGTGGCTACGACGGGATT
# B5: UAAACAG (DNA:RNA)
# RNA: B1 RNA with C26A, C27A, G28A, U29C, C30A, A31G
# DNA 1: CAATCTGAATTCCGGTCTCCC
# DNA 2: TGGTGGCTACGACGGGATT
# B6: CACGGCC (DNA:RNA)
# RNA: B1 RNA with U25C, C26A, U29G, A31C
# DNA 1: CAATCTGAATTCCGGTCTCCC
# DNA 2: TGGTGGCTACGACGGGATT
# B7: GCCUUGU (DNA:RNA)
# RNA: B1 RNA with U25G, G28U, C30G, A31U
# DNA 1: CAATCTGAATTCCGGTCTCCC
# DNA 2: TGGTGGCTACGACGGGATT
# B8: GCCUUCA (DNA:RNA)
# RNA: B1 RNA with U25G, G28U
# DNA 1: CAATCTGAATTCCGGTCTCCC
# DNA 2: TGGTGGCTACGACGGGATT
# B9: GUCGGCC (DNA:RNA)
# RNA: B1 RNA with U25G, C26U, U29G, A31C
# DNA 1: CAATCTGAATTCCGGTCTCCC
# DNA 2: TGGTGGCTACGACGGGATT
# B10: GCUUGCC (DNA:RNA)
# RNA: B1 RNA with U25G, C27U, G28U, U29G, A31C
# DNA 1: CAATCTGAATTCCGGTCTCCC
# DNA 2: TGGTGGCTACGACGGGATT
# B11: GCCUCGU (DNA:RNA)
# RNA: B1 RNA with U25G, G28U, U29C, C30G, A31U
# DNA 1: CAATCTGAATTCCGGTCTCCC
# DNA 2: TGGTGGCTACGACGGGATT
# B12: GCCUUAA (DNA:RNA)
# RNA: B1 RNA with U25G, G28U, C30A
# DNA 1: CAATCTGAATTCCGGTCTCCC
# DNA 2: TGGTGGCTACGACGGGATT
# B13: GCCUUGC (DNA:RNA)
# RNA: B1 RNA with U25G, G28U, C30G, A31C
# DNA 1: CAATCTGAATTCCGGTCTCCC
# DNA 2: TGGTGGCTACGACGGGATT
# B14: GCCUUUU (DNA:RNA)
# RNA: B1 RNA with U25G, G28U, C30U, A31U
# DNA 1: CAATCTGAATTCCGGTCTCCC
# DNA 2: TGGTGGCTACGACGGGATT
# B15: GGCCUUG (DNA:RNA)
# RNA: B1 RNA with U25G, C26G, G28C, C30U, A31G
# DNA 1: CAATCTGAATTCCGGTCTCCC
# DNA 2: TGGTGGCTACGACGGGATT
# B16: GCCUUGA (DNA:RNA)
# RNA: B1 RNA with U25G, G28U, C30G
# DNA 1: CAATCTGAATTCCGGTCTCCC
# DNA 2: TGGTGGCTACGACGGGATT
# B17: GCCUGCG (DNA:RNA)
# RNA: B1 RNA with U25G, G28U, U29G, A31G
# DNA 1: CAATCTGAATTCCGGTCTCCC
# DNA 2: TGGTGGCTACGACGGGATT
# B18: GGCGGCC (DNA:RNA)
# RNA: B1 RNA with U25G, C26G, U29G, A31C
# DNA 1: CAATCTGAATTCCGGTCTCCC
# DNA 2: TGGTGGCTACGACGGGATT
# B19: AGUUUUA (DNA:RNA)
# RNA: B1 RNA with U25A, C26G, C27U, G28U, C30U
# DNA 1: CAATCTGAATTCCGGTCTCCC
# DNA 2: TGGTGGCTACGACGGGATT
# B20: UCGAAGU (DNA:RNA)
# RNA: B1 RNA with C27G, G28A, U29A, C30G, A31U
# DNA 1: CAATCTGAATTCCGGTCTCCC
# DNA 2: TGGTGGCTACGACGGGATT
# B21: GUCCUUU (DNA:RNA)
# RNA: B1 RNA with U25G, C26U, G28C, C30U, A31U
# DNA 1: CAATCTGAATTCCGGTCTCCC
# DNA 2: TGGTGGCTACGACGGGATT
# B22: CGACCAC (DNA:RNA)
# RNA: GGGAGACCGGAAUUCAGAUUGUCCCGACCACUUAAAUCCCGUCGUAGCCACCA
# DNA 1: CAATCTGAATTCCGGTCTCCC
# DNA 2: TGGTGGCTACGACGGGATT
# B23: AACACUU (DNA:RNA)
# RNA: B22 RNA with C25A, G26A, A27C, C28A, A30U, C31U
# DNA 1: CAATCTGAATTCCGGTCTCCC
# DNA 2: TGGTGGCTACGACGGGATT
# B24: ACAACGA (DNA:RNA)
# RNA: B22 RNA with C25A, G26C, C28A, A30G, C31A
# DNA 1: CAATCTGAATTCCGGTCTCCC
# DNA 2: TGGTGGCTACGACGGGATT
# B25: GGAGGAU (DNA:RNA)
# RNA: B22 RNA with C25G, C28G, C29G, C31U
# DNA 1: CAATCTGAATTCCGGTCTCCC
# DNA 2: TGGTGGCTACGACGGGATT
# B26: AAUCGAA (DNA:RNA)
# RNA: B22 RNA with C25A, G26A, A27U, C29G, C31A
# DNA 1: CAATCTGAATTCCGGTCTCCC
# DNA 2: TGGTGGCTACGACGGGATT
# B27: GUCCGCC (DNA:RNA)
# RNA: B22 RNA with C25G, G26U, A27C, C29G, A30C
# DNA 1: CAATCTGAATTCCGGTCTCCC
# DNA 2: TGGTGGCTACGACGGGATT
# B28: AGCCUUG (DNA:RNA)
# RNA: B22 RNA with C25A, A27C, C29U, A30U, C31G
# DNA 1: CAATCTGAATTCCGGTCTCCC
# DNA 2: TGGTGGCTACGACGGGATT
# B29: CGCCUUG (DNA:RNA)
# RNA: B22 RNA with A27C, C29U, A30U, C31G
# DNA 1: CAATCTGAATTCCGGTCTCCC
# DNA 2: TGGTGGCTACGACGGGATT
# B30: GCCCGCC (DNA:RNA)
# RNA: B1 RNA with U25G, G28C, U29G, A31C
# DNA 1: CAATCTGAATTCCGGTCTCCC
# DNA 2: TGGTGGCTACGACGGGATT
# B31: CGCCGCC (DNA:RNA)
# RNA: B22 RNA with A27C, C29G, A30C
# DNA 1: CAATCTGAATTCCGGTCTCCC
# DNA 2: TGGTGGCTACGACGGGATT
# B32: AGCAGCC (DNA:RNA)
# RNA: B22 RNA with C25A, A27C, C28A, C29G, A30C
# DNA 1: CAATCTGAATTCCGGTCTCCC
# DNA 2: TGGTGGCTACGACGGGATT
# B33: GCCUUGG (DNA:RNA)
# RNA: B1 RNA with U25G, G28U, C30G, A31G
# DNA 1: CAATCTGAATTCCGGTCTCCC
# DNA 2: TGGTGGCTACGACGGGATT
# B34: ACCAGCC (DNA:RNA)
# RNA: B1 RNA with U25A, G28A, U29G, A31C
# DNA 1: CAATCTGAATTCCGGTCTCCC
# DNA 2: TGGTGGCTACGACGGGATT
# B35: GCCAGCC (DNA:RNA)
# RNA: B1 RNA with U25G, G28A, U29G, A31C
# DNA 1: CAATCTGAATTCCGGTCTCCC
# DNA 2: TGGTGGCTACGACGGGATT
# Target: T1, RBFOX1 RRM RbFoxmut (Fox-RRM*)
# Assay: EMSA; HiTS-Eq, 1 nM pool, 10 min; buffer printed only for the single-RNA assays: 10 mM Tris pH 7.5, 150 mM NaCl, 3.4 mM EDTA, 0.001% NP-40, 30 C
# Conditions: tags: His6 N-terminal (pET28a); label: 5' 32P
# How it was run: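 Purified RbFox RRM, wild type or mutant, was incubated for 10 min in 50 µL with 1 nM of a 5′-radiolabelled RNA pool carrying 7 randomized nucleotides, whose flanks were annealed to DNA oligonucleotides, over a series of increasing protein concentrations. Unbound RNA was resolved on 8% native PAGE, cut out, reverse-transcribed, barcoded by PCR and sequenced on an Illumina HiSeq 2500. Relative association constants were derived from changes in read counts for each RNA species versus the control reaction and normalised to the cognate motif.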
row,Binder,binding signal
1,B1,0.111 KA relative to UGCAUGU
2,B2,0.082 KA relative to UGCAUGU
3,B3,0.123 KA relative to UGCAUGU
4,B4,0.0916 KA relative to UGCAUGU
5,B5,0.0612 KA relative to UGCAUGU
6,B6,0.18 KA relative to UGCAUGU
7,B7,0.714 KA relative to UGCAUGU
8,B8,0.146 KA relative to UGCAUGU
9,B9,0.214 KA relative to UGCAUGU
10,B10,0.239 KA relative to UGCAUGU
11,B11,0.224 KA relative to UGCAUGU
12,B12,0.0981 KA relative to UGCAUGU
13,B13,0.387 KA relative to UGCAUGU
14,B14,0.0724 KA relative to UGCAUGU
15,B15,0.478 KA relative to UGCAUGU
16,B16,0.561 KA relative to UGCAUGU
17,B17,0.172 KA relative to UGCAUGU
18,B18,0.16 KA relative to UGCAUGU

row,Binder,binding signal
1,B19,0.101 KA relative to UGCAUGU
2,B20,0.107 KA relative to UGCAUGU
3,B21,0.081 KA relative to UGCAUGU
4,B22,0.0643 KA relative to UGCAUGU
5,B23,0.0596 KA relative to UGCAUGU
6,B24,0.0863 KA relative to UGCAUGU
7,B25,0.0724 KA relative to UGCAUGU
8,B26,0.081 KA relative to UGCAUGU
9,B27,0.105 KA relative to UGCAUGU
10,B28,0.576 KA relative to UGCAUGU
11,B29,0.978 KA relative to UGCAUGU
12,B30,0.0938 KA relative to UGCAUGU
13,B31,0.13 KA relative to UGCAUGU
14,B32,0.0801 KA relative to UGCAUGU
15,B33,0.501 KA relative to UGCAUGU
16,B34,0.0795 KA relative to UGCAUGU
17,B35,0.075 KA relative to UGCAUGU
